For six compounds, outcome and AC50 results are on record in PubChem BioAssay (EPA / NIEHS).

The source made the active and inactive calls. The calls were made as follows: active = hit-call score of the fitted dose curve at least 0.9, where 1 is the maximum; inactive = score below 0.9.

Read-out in test [1]: Vascular endothelial growth factor receptor 2 (Homo sapiens) (UniProt P35968)
The experiment in a line: BSK_4H_VEGFRII: BioMAP Diversity Plus: 4H Assay for Vascular endothelial growth factor receptor 2 (VEGFR2) Biomarker Activity (AID 2283031).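 As to AC50: cell-surface VEGFR2 protein level quantified by ELISA.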 The conditions noted are these: primary human endothelial cells (HUVEC); actives raise or lower the signal. The essentials: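 Primary human umbilical vein endothelial cells (4H system), 24 h exposure; cell-surface VEGFR2 measured by ELISA. Bidirectional fitting versus DMSO; cytotoxicity checked in parallel by SRB total-protein staining.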

Read-out in test [2]: Human Leukocyte Antigen - DR isotype (HLADR), HLA-DRA (gene 3122)
The experiment in a line: BSK_BE3C_HLADR: BioMAP Diversity Plus: BE3C Assay for Human Leukocyte Antigen - DR isotype (HLADR) Biomarker Activity (AID 2283032). The conditions noted are these: primary human bronchial epithelial cells; actives raise or lower the signal. In outline: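 ELISA read-out of HLA-DR on human lung bronchial epithelial primary cells, measured 24 h post-dosing. Both increases and decreases were scored relative to DMSO vehicle.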

Read-out in test [3]: Vascular cell adhesion molecule 1 (VCAM1), VCAM1 (gene 7412)
Kind of test: BSK_4H_VCAM1: BioMAP Diversity Plus: 4H Assay for Vascular cell adhesion molecule 1 (VCAM1) Biomarker Activity (AID 2283033).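 As to outcome: cell-surface VCAM-1 protein measured by ELISA.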 The conditions noted are these: primary human endothelial cells (HUVEC); actives raise or lower the signal. The essentials:
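ELISA read-out of VCAM-1 on human umbilical vein endothelium 24 hours after chemical dosing; gain or loss of signal was fitted relative to DMSO, with sulforhodamine B staining of parallel cultures flagging overt cytotoxicity.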

Read-out in test [4]: Interferon-gamma inducible Protein 10 (IP10), CXCL10 (gene 3627)
The experiment in a line: BSK_BE3C_IP10: BioMAP Diversity Plus: BE3C Assay for Interferon-gamma inducible Protein 10 (IP10) Biomarker Activity (AID 2283034). Conditions: primary human bronchial epithelial cells; actives raise or lower the signal. The essentials:
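Chemical is dosed onto human lung bronchial epithelial primary cells, cultures are incubated 24 h, and IP-10 is then quantified by ELISA. Gain or loss of signal is fitted in both directions relative to DMSO.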

Read-out in test [5]: Monokine induced gamma interferon (MIG), CXCL9 (gene 4283)
The experiment in a line: BSK_BE3C_MIG: BioMAP Diversity Plus: BE3C Assay for Monokine induced gamma interferon (MIG) Biomarker Activity (AID 2283035).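 Also: MIG protein measured by ELISA in BE3C cultures after 24 h of dosing.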 The conditions noted are these: primary human bronchial epithelial cells; actives raise or lower the signal. In outline:
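MIG level was determined by ELISA after 24 h chemical treatment of primary human bronchial epithelial cells. Values were fitted bidirectionally with DMSO as the negative control and activity baseline.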

Read-out in test [6]: Transforming growth factor beta 1 (TGFb1), TGFB1 (gene 7040)
Kind of test: BSK_BE3C_TGFb1: BioMAP Diversity Plus: BE3C Assay for Transforming growth factor beta 1 (TGFb1) Biomarker Activity (AID 2283036;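 as to outcome: TGF-b1 protein level measured by ELISA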). The conditions noted are these: primary human bronchial epithelial cells; actives raise or lower the signal. The essentials:
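Primary human lung bronchial epithelial cells; compound exposure 24 h; TGF-b1 by ELISA; bidirectional fit, DMSO baseline. Parallel SRB total-protein staining for cytotoxicity.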

Read-out in test [7]: Plasminogen activator inhibitor-1 (PAI1), SERPINE1 (gene 5054)
The experiment in a line: BSK_BE3C_PAI1: BioMAP Diversity Plus: BE3C Assay for Plasminogen activator inhibitor-1 (PAI1) Biomarker Activity (AID 2283037). The conditions noted are these: primary human bronchial epithelial cells; actives raise or lower the signal. In outline:
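Primary human lung bronchial epithelial cells; chemical dosing; 24 h; PAI-1 measured by ELISA; bidirectional fit referenced to DMSO as negative control.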

Read-out in test [8]: urokinase plasminogen activator (uPA), PLAU (gene 5328)
The experiment in a line: BSK_BE3C_uPA: BioMAP Diversity Plus: BE3C Assay for urokinase plasminogen activator (uPA) Biomarker Activity (AID 2283038).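 Also: uPA protein level quantified by ELISA in cell cultures; uPA read one day after compound addition.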 Conditions: primary human bronchial epithelial cells; actives raise or lower the signal. The essentials:
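Primary human bronchial epithelial cells, uPA measured by ELISA 24 h after dosing. Bidirectional change relative to DMSO; cytotoxicity checked in parallel cultures by sulforhodamine B total-protein staining.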

Read-out in test [9]: Urokinase-type plasminogen activator receptor (uPAR), PLAUR (gene 5329)
The experiment in a line: BSK_BE3C_uPAR: BioMAP Diversity Plus: BE3C Assay for Urokinase-type plasminogen activator receptor (uPAR) Biomarker Activity (AID 2283039).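 As to outcome: uPAR protein level measured by ELISA on the cells; cells exposed to compound for one day before measurement.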 Conditions: primary human bronchial epithelial cells; actives raise or lower the signal. The essentials:
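Human bronchial epithelial primary cells; chemical exposure 24 h; uPAR by ELISA; bidirectional fit vs DMSO control.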

Read-out in test [10]: Interleukin-6 (IL6), IL6 (gene 3569)
Kind of test: BSK_CASM3C_IL6: BioMAP Diversity Plus: CASM3C Assay for Interleukin-6 (IL6) Biomarker Activity for (AID 2283040). Conditions: primary human coronary artery smooth muscle cells; actives raise or lower the signal.

Read-out in test [11]: Tissue plasminogen activator (tPA), PLAT (gene 5327)
The experiment in a line: BSK_BE3C_tPA: BioMAP Diversity Plus: BE3C Assay for Tissue plasminogen activator (tPA) Biomarker Activity (AID 2283041).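 Also: tPA level quantified by ELISA one day after compound addition.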 The conditions noted are these: primary human bronchial epithelial cells; actives raise or lower the signal. In outline: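 Primary human lung bronchial epithelial cultures receive test chemical; after 24 h, tPA is quantified by ELISA, and gain or loss of signal is fitted bidirectionally relative to DMSO baseline.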

Read-out in test [12]: Interleukin-8 (IL8), CXCL8 (gene 3576)
The experiment in a line: BSK_CASM3C_IL8: BioMAP Diversity Plus: CASM3C Assay for Interleukin-8 (IL8) Biomarker Activity (AID 2283042).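 Also: IL-8 protein level quantified by ELISA.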 Conditions: primary human coronary artery smooth muscle cells; actives raise or lower the signal.

Read-out in test [13]: Human Leukocyte Antigen - DR isotype (HLADR), HLA-DRA (gene 3122)
Kind of test: BSK_CASM3C_HLADR: BioMAP Diversity Plus: CASM3C Assay for Human Leukocyte Antigen - DR isotype (HLADR) Biomarker Activity (AID 2283043).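 Also: cell-surface HLA-DR protein level quantified by ELISA.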 The conditions noted are these: primary human coronary artery smooth muscle cells; actives raise or lower the signal.

Read-out in test [14]: Macrophage colony-stimulating factor (MCSF), CSF1 (gene 1435)
Kind of test: BSK_CASM3C_MCSF: BioMAP Diversity Plus: CASM3C Assay for Macrophage colony-stimulating factor (MCSF) Biomarker Activity (AID 2283044).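 Also: M-CSF protein amount quantified by ELISA after 24 h exposure.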 The conditions noted are these: primary human coronary artery smooth muscle cells; actives raise or lower the signal.

Read-out in test [15]: Low-density lipoprotein receptor (LDLR), LDLR (gene 3949)
Kind of test: BSK_CASM3C_LDLR: BioMAP Diversity Plus: CASM3C Assay for Low-density lipoprotein receptor (LDLR) Biomarker Activity (AID 2283045).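 Also: LDLR protein level on the cell surface quantified by ELISA.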 The conditions noted are these: primary human coronary artery smooth muscle cells; actives raise or lower the signal.

Read-out in test [16]: Monocyte Chemoattractant Protein-1 (MCP1), CCL2 (gene 6347)
The experiment in a line: BSK_CASM3C_MCP1: BioMAP Diversity Plus: CASM3C Assay for Monocyte Chemoattractant Protein-1 (MCP1) Biomarker Activity (AID 2283046).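 Also: MCP-1 level quantified by ELISA 24 h after dosing.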 Conditions: primary human coronary artery smooth muscle cells; actives raise or lower the signal.

Test [17] is described as follows: BSK_CASM3C_Proliferation: Cell Proliferation Assessment in the BioMAP Diversity Plus: CASM3C Assay (AID 2283047).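 Also: sulforhodamine B total protein stain as relative cell number at 560 nm; sub-confluent cells exposed 48 h before staining; fitted both ways against DMSO so gain or loss of cell number.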 The conditions noted are these: primary human coronary artery smooth muscle cells.
Read-out in test [18]: Monokine induced gamma interferon (MIG), CXCL9 (gene 4283)
Kind of test: BSK_CASM3C_MIG: BioMAP Diversity Plus: CASM3C Assay for Monokine induced gamma interferon (MIG) Biomarker Activity (AID 2283048).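 Also: MIG protein level measured by ELISA.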 The conditions noted are these: primary human coronary artery smooth muscle cells; actives raise or lower the signal.

Read-out in test [19]: serum amyloid A (SAA), SAA1 (gene 6288)
The experiment in a line: BSK_CASM3C_SAA: BioMAP Diversity Plus: CASM3C Assay for serum amyloid A (SAA) Biomarker Activity (AID 2283049).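 Also: SAA protein level quantified by ELISA.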 Conditions: primary human coronary artery smooth muscle cells; actives raise or lower the signal.

Test [20] in a line: BSK_CASM3C_SRB: Viability Assessment in the BioMAP Diversity Plus: CASM3C Assay (AID 2283050).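 Also: total protein by SRB staining as cytotoxicity measure in parallel cultures.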 Conditions: primary human coronary artery smooth muscle cells.

On to `Cc1cc(C)nc(NC(=O)NS(=O)(=O)c2ccccc2C(=O)OC2COC2)n1`, for which the result in test [1], in test [2], in test [3], in [4], in test [5] and in test [6] was inactive. In addition, the result in [7], in [8], in [9], in test [10], in test [11] and in test [12] was inactive. Besides, the outcome in test [13], in test [14], in test [15], in test [16], in [17] and in test [18] was inactive. Besides, the result in test [19] and in test [20] was inactive.

The term AC50 denotes the midpoint of the concentration-response curve, whichever way the signal moves. Regarding `COP(=S)(OC)Oc1ccc([N+](=O)[O-])cc1`, the outcome in [1], in test [2], in test [4], in test [5], in test [7] and in test [8] was inactive. For the same compound, the result in test [9], in test [10], in test [11], in test [12], in [13] and in test [14] was inactive. The outcome in [15], in test [17], in test [18], in test [19] and in test [20] was inactive. For the same compound, the results for the AC50 in [3], in test [6] and in test [16] were 20.1 µM (active), 9.07 µM (active) and 0.877 µM (active), respectively.

On to `[2H]C1([2H])[n+]2ccccc2-c2cccc[n+]2C1([2H])[2H]`, for which the outcome in test [2], in test [3], in test [4], in test [5], in test [6] and in test [7] was inactive. Also, the result in test [8], in [10], in test [11], in test [12], in [13] and in test [14] was inactive. In addition, the result in test [15], in test [18], in test [19] and in test [20] was inactive. The half-maximal activity concentration (AC50) in test [9] was 2.68 µM (active); in test [16], 0.156 µM (active); in [17], 10.6 µM (active).

For the compound `CC(C)N(C(=O)COc1nnc(C(F)(F)F)s1)c1ccc(F)cc1`, the outcome in test [1], in [2], in test [3], in [4], in [5] and in [6] was inactive. The outcome in test [7], in [8], in test [9], in test [10], in test [11] and in test [12] was inactive. The result in [13], in test [14], in test [15], in test [16], in test [17] and in test [18] was inactive. For the same compound, the result in test [19] and in [20] was inactive.

As to `CCOCN(C(=O)CCl)c1c(C)cccc1CC`, the outcome in test [1], in test [5], in [6], in [7], in test [8] and in test [9] was inactive. Also, the outcome in [10], in test [11], in test [13], in test [14], in test [15] and in test [16] was inactive. Besides, the result in test [18], in [19] and in test [20] was inactive. For the same compound, the AC50 in [2] was 15.3 µM (active); in test [3], 19.2 µM (active); in test [4], 16.5 µM (active); in [12], 15.8 µM (active); in test [17], 30 µM (active).

On to `CCC(C)Nc1c([N+](=O)[O-])cc(C(C)(C)C)cc1[N+](=O)[O-]` (centres undefined), for which the half-maximal activity concentration (AC50) is 21 µM (active) in [1] and 15.8 µM (active) in test [3]. Moreover, the result in test [2], in test [4], in test [5], in test [6], in [7] and in [8] was inactive. Moreover, the outcome in [9], in test [10], in test [11], in test [12], in [13] and in [14] was inactive. The result in test [15], in test [16], in [17], in [18], in [19] and in [20] was inactive.
